# Source: PubChem BioAssay (Broad Institute)
# AI-2 QS modul: modulators of Vibrio harveyi AI-2 quorum sensing system; activity change, % at 7.5 µM; Vibrio harveyi JMH597 AI-2 luminescence/OD600 ratio, 9 h; stronger effect = lower value; strain lacks LuxN and CqsS sensors; 0 = neutral-control median; 0.4% of 300,000 active; AID 2094; in the data active = activity change below about -75%, passing the limit was not always enough; inconclusive = no clear call, values can overlap the other calls;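 note: luminescence divided by OD600 gain over 9 h not by final OD600 alone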
# HIF activator: HIF pathway transcriptional activation; U2OS HRE-luciferase reporter, luminescence; normalized: DMSO 0%, desferrioxamine 100%; activation, % at 7.5 µM (by protocol); 0.32% of 300,000 active;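 active = mean activation of at least 10% of the iron chelator positive control signal, with at least half of replicates also reaching 10%; inconclusive = mean and replicate majority disagree about reaching 10%; inactive = mean and most replicates under 10%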
# Mot1-301 SUMO: blocks SUMOylation pathway, rescuing yeast Mot1-301 growth; 1% of 320,000 active; growth rescue, % at 18.8 µM; S. cerevisiae Mot1-301 growth rescue, ATP luminescence, 38.5C; percent above DMSO median, 100 means doubled;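 active = every valid replicate shows activation above 250% relative to neutral control wells; inactive = the rest, any valid replicate at or below 250%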;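 note: OY570 slx delta 5 strain wells were the positive control but not used for scaling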
# ALR inh: human ALR oxidase inhibition via reduced H2O2; inhibition, % (test concentration not listed); purified ALR, DTT oxidation, H2O2 HRP-luminol luminescence; P55789; 3.8% of 290,000 active;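 active = mean replicate inhibition above about 79%, with every replicate also reaching it, limit read from the data; inconclusive = only one of the two criteria met; inactive = mean below limit and not every replicate reaching it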
# Target sequence (P55789 whole entry, looked up): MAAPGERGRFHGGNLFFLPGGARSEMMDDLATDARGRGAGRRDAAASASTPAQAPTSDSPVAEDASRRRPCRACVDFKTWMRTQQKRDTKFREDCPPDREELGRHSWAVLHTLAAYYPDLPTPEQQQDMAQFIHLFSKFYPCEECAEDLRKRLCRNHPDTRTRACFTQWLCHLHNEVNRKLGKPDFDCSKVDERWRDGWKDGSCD
# Yeast Mot1 SUMO: SUMO pathway inhibitors in yeast Mot1-301 growth; shares compounds with Mot1-301 SUMO; S. cerevisiae Mot1-301 galactose growth, ATP luminescence, 24 h; -100 = growth of slx-deleted rescue strain; growth activity, percent, % at 42 µM; 2,300 tested, under 10 active;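 active = Signal drops as the depositor expects, and the fitted half-maximal dose is no more than ten times the top valid tested dose; inconclusive = Poor fit, or a flat curve whose signal drops by 30% to 70%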;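 note: more negative values mean stronger growth rescue toward the control strain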
# An asterisk follows results filed as active; ? = inconclusive; . = not tested or not shown; + = active, no number; [ ] = dose if it differs, or a comment. Compounds with a hit are over-represented: about 4.8% of the library has one in this group of screens.
SMILES,AI-2 QS modul,HIF activator,Mot1-301 SUMO,ALR inh,Yeast Mot1 SUMO
C[C@H](NC(=O)c1ncn(Cc2ccccc2)c1C(=O)N[C@@H](C)c1ccccc1)c1ccccc1,.,.,2,21,.
Cc1nc(CSc2nnc3scc(-c4ccccc4)n23)cs1,16,0,+,-19,1
CCOC(=O)/C(C#N)=C\c1ccc(CC)s1,26,2,+,0,0
CCC(=O)Nc1ccc(S(=O)(=O)Nc2cc(C)on2)cc1,25,0,-9,13,.
COc1ccc(C(=O)NC(=S)Nc2ccc(CN3CCCCC3)cc2)cc1Cl,11,-1,636*,13,-1
O=C(Nc1nc(-c2ccccn2)cs1)c1ncc(Cl)c(Cl)c1Cl,34,0,98,12,.
O=C(Nc1cccnc1Cl)c1cc2ccccc2o1,30,5,567*,-5,0
CC1(C)NC(=O)N(CCCOc2ccccc2Br)C1=O,-6,2,+,-4,0
CN(CC(=O)Nc1ccccc1Sc1ccccc1)Cc1nc2ccccc2c(=O)[nH]1,16,0,704*,-5,0
O=C(O)C1CCCCC1C(=O)Nc1ccc(S(=O)(=O)N2CCCC2)cc1 (configuration not stated),26,0,447*,2,0
COc1ccc2cc(C#N)c(Nc3cccc(F)c3)nc2c1,8,1,572*,-1,0
CC(=O)c1cccc(OCc2cc(C(=O)NCc3nc(C)c(C)s3)no2)c1,14,3,1,-2,.
Cc1ccc2c(c1)C(=O)N1[C@H]3c4ccccc4OC[C@@H]3[C@H](c3ccccc3)[C@]1(C)C(=O)N2,.,.,+,4,0
COc1ccccc1N1CCN(C(=O)c2ccc(N3CCCCS3(=O)=O)cc2)CC1,9,0,607*,5,1
CC(C)(C)c1ccc(/C=N/NC(=S)Nc2cccnc2)cc1,14,-3,117,2,.
CCn1nc(CC(=O)Nc2ccc(-n3cnnn3)c(C)c2)c2ccccc2c1=O,16,-37,724*,-2,1
Cc1ccc(NC(=O)c2ccc3c(c2)N(CC(=O)NC(C)C)C(=O)C(C)(C)O3)cc1,39,0,-6,-1,.
C[C@@H]1CN(C(=O)c2ccc(OC3CCN(S(=O)(=O)N(C)C)CC3)cc2)C[C@H](C)O1,10,0,7,2,.
COc1ccc(NC(=O)CN(C)C(=O)C(C)N2C(=O)c3ccccc3C2=O)cc1 (configuration not stated),14,0,247,.,.
COC(=O)Cc1[nH]n(-c2nc3ccccc3s2)c(=O)c1C(C)=Nc1ccc(Cl)cc1,30,1,-20,60,.
C[C@@H]1C=CC(=O)O[C@@H]1c1ccc(Cl)cc1,0,3,97,2,.
O=S1(=O)C=C(Sc2nnc(-c3ccccc3)o2)c2ccccc21,-32,-4,917*,78*,-2
CCCCn1c(=O)[nH]c(=O)c2c1nc(COc1ccc(C#N)cc1)n2CCC,7,0,404*,-5,1
Cc1nn(C)c(C)c1S(=O)(=O)N(CC(=O)NC1CCCCCC1)c1ccc(C(C)C)cc1,12,0,-2,2,.
CC(=O)N1CCC(C(=O)Nc2ccc(S(=O)(=O)NCCc3ccccc3)cc2)CC1,13,-2,7,1,.
SMILES,AI-2 QS modul,HIF activator,Mot1-301 SUMO,ALR inh,Yeast Mot1 SUMO
CCn1ccnc1CN(C)C(=O)c1cc(COc2ccccc2SC)on1,9,3,-2,11,.
O=S(=O)(NCC(c1ccco1)N1CCCCC1)c1ccccc1C(F)(F)F (configuration not stated),.,.,64,-9,.
C#CCOCCOCCOCCNc1nc(N2CCN(C(=O)[C@H](CCC(=O)O)n3cc([C@@H](N)[C@H](C)CC)nn3)CC2)nc(N2CCN(C(=O)[C@H](CCCCN)n3cc([C@@H](N)CC(N)=O)nn3)CC2)n1,.,.,-3,.,.
Cc1ccccc1NS(=O)(=O)c1c(C(=O)N2CCCCCC2)c(C)n(C)c1C,12,0,-20,-1,.
CS(=O)(=O)c1ccc(Cl)c(NC(=O)CSc2nnc(C3CC3)n2C2CC2)c1,.,.,-1,-7,.
COc1ccc(C2CC3(CC(C)(C)NC(=S)N3)Oc3cc(O)cc(C)c32)cc1 (configuration not stated),-8,0,978*,11,0
CCCCC1=CC2=CC(=O)C(C)(OC(=O)CC)C(=O)C2=CN1CCc1ccc(Br)cc1 (configuration not stated),2,1,526*,-11,0
O=S1(=O)NC(c2ccccc2)CC(CC2CCCCC2)O1 (configuration not stated),19,0,943*,4,0
CNc1csc(C)c(C)c1=O,15,0,448*,55,0
O=C(Nc1ccccn1)c1ccc([N+](=O)[O-])o1,?,1,-51,-15,.
CCC(=O)Nc1ccc(NC(=O)CSc2nnnn2C2CCCC2)cc1C,13,1,.,.,.
CCN1C(=O)N(c2ccc(Cl)cc2)C(C)=CC1(C)C,14,0,837*,-12,0
CCCCNC(=S)N(CCN(C)C)Cc1cc2cc3c(cc2[nH]c1=O)OCCO3,22,-31,-9,-23,.
CN(CCOc1ccc(Cl)cc1)C(=O)Cc1ccc(S(=O)(=O)N2CCOCC2)s1,.,.,0,0,.
CCCCCCCCCCOC(=O)Cn1c(COc2ccccc2OC)[n+](C)c2ccccc21,31,1,835*,-13,0
Cc1ccc(N(CC(=O)Nc2cccc(C)c2)S(=O)(=O)c2cccc3nonc23)cc1,17,-1,616*,-6,0[21 µM]
CCOC(=O)COc1nc(-c2ccc(C)cc2)cc(-c2ccco2)c1C#N,10,0,400*,0,0
COc1ccc([N+](=O)[O-])c2c(=O)ccoc12,17,0,585*,-1,0
O=C(Nc1cccc(N=Cc2cc(Br)cc(Br)c2O)c1)c1ccco1,3,0,766*,3,-1
O=C(Nc1ccccc1C(=O)O)c1ccc(NC(=O)C2CC2)cc1,44,-1,106,.,.
CCOC(=O)c1[nH]c2ccc(Br)cc2c1NC(=O)CCN1CCOCC1,1,0,413*,-10,-1
CCOC(=O)c1ccc(NC(=O)NCc2ccncc2)cc1,49,1,507*,0,-1
O=C(NCCN1CCOCC1)C(=O)NCC1OCCCN1S(=O)(=O)c1cc(F)ccc1F (configuration not stated),10,0,-5,5,.
CC(=O)N1CCN(CC(O)COc2ccc(OCc3ccccc3)cc2)CC1 (configuration not stated),24,0,402*,1,0
CC(C)Cc1nnc(NC(=O)CCC(=O)NC2CC2)s1,32,0,223,-6,.
Cc1csc(NC(=O)CCC(=O)N(CC(=O)NC2CCCC2)Cc2ccccc2)n1,3,-1,-10,3,.
C/C(=N\N1CCN(Cc2ccccc2Cl)CC1)c1ccc([N+](=O)[O-])cc1,-5,-1,832*,-8,1
COC(=O)C1C2C=CC3(CN(CCc4ccccc4)C(=O)C13)O2 (configuration not stated),15,-2,429*,-6,0[21 µM]
CC1CCN(C(=O)c2[nH]cnc2C(=O)N[C@@H](C)c2ccccc2)CC1,.,.,6,-1,.
CC(C)[C@H](NC(=O)C1(c2ccccc2)CCN(C(=O)OC(C)(C)C)CC1)C(=O)O,10,0,607*,-7,0
